Measurements: PubChem BioAssay AID588522 (NMMLSC, 2011)
Screen size: about 1,700 compounds; about 20 (1%) were called active.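 Rule for the calls: active = inhibition above the screen-wide mean plus twice its standard deviation (cut at about 32% in these data); inactive = the rest.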 Only a selection was taken, and actives are over-represented in it overall.

system: Candida albicans drug resistance protein 1 (Cdr1) expressed in S. cerevisiae; assay: Cdr1 pump blockade via Nile Red efflux – S. cerevisiae AD/CaCDR1, flow cytometry, cherry pick 1, singleplex, confirmation (AID 588522); settings: at 10 µM, active compounds read high

inhibition, inactive:
O=C(Nc1ccc(NC(=O)c2cccs2)cc1)c1ccc2ccccc2c1 0.04%
Cc1csc(NC(=O)c2ccc(-c3ccc(Cl)cc3Cl)o2)n1 0.16%
O=C(OCc1ccc(-c2ccccc2)cc1)c1cccc(O)c1 0.08%
CCCc1nnc(SCC(=O)Nc2ccc(C(=O)OCC)cc2)o1 0.53%
Cc1ccc2[nH]c3c(=O)n(CC(=O)NCCc4ccc(Cl)cc4)ncc3c2c1 0.27%
COc1ccccc1NC(=O)C1CCCN1S(=O)(=O)c1ccc(Cl)cc1 (stereo unspecified) -0.03%
CCCCN1C(=O)/C(=C/C=C2/C=Cc3ccccc3N2CC)SC1=S -0.08%
C/C(N)=C(/C#N)C(=O)COC(=O)c1cc(-c2cccc(Br)c2)nc2ccccc12 0.12%
Cc1ccc(Cn2nnc3c(=O)[nH]c(C4CCN(S(=O)(=O)/C=C/c5ccccc5)CC4)nc32)cc1 -0.06%
CCOC(=O)CNC(=O)CSc1nnnn1-c1cc(C)ccc1C -0.03%
CCOc1ccc2nc(Cl)c(C3CC(c4ccccc4)=NN3C(=O)c3cccs3)cc2c1 (stereo unspecified) 0.11%
CCOc1ccc(/C=C2\SC(=S)N(NC(=O)c3ccncc3)C2=O)cc1OC -0.06%
COc1ccc(S(=O)(=O)N2CCOC2CNC(=O)C(=O)NCc2ccc(F)cc2)cc1 (stereo unspecified) 0.04%
O=C(Cc1ccccc1)NCC1OCCc2ccccc21 (stereo unspecified) -0.03%
O=C(CSc1nnc(-c2cccnc2)n1Cc1ccco1)c1ccc(Cl)c(Cl)c1 -0.04%
O=C(CN1C(=O)C2C3CCC(C3)C2C1=O)Oc1ccc2ccccc2c1 (stereo unspecified) -0.01%
COc1ccc(C(=O)NC2CCCc3c2cnn3-c2cccc(C)c2C)c(OC)n1 (stereo unspecified) -0.29%
Cc1cc(C(=O)Nc2ccc(C)c(S(=O)(=O)N3CCOCC3)c2)c2ccccc2n1 -0.08%
Cc1ccc(/C=C(\C#N)C(=O)Nc2cccc3ncccc23)o1 -0.54%
CC(/C=C/c1ccccc1)=N\NC(=O)C1CC1(C)c1ccccc1 (stereo unspecified) -0.03%
O=C(Cn1c(COc2ccccc2)nc2ccccc21)Nc1cc(Cl)c(Cl)cc1Cl 0.09%
Cc1ccc(N=C2NC(=O)/C(=C/C=C/c3ccco3)S2)cc1C 0.36%
CCc1ccc(NC(=O)Cn2ncn3c(cc4ccccc43)c2=O)cc1 -0.23%
CCOc1ccc(C2/C(=C(/O)c3ccc4c(c3)CC(C)O4)C(=O)C(=O)N2CCCn2ccnc2)cc1 (stereo unspecified) 0.05%
Cc1ccc2c(c1)NC(=O)[C@@]1(C)[C@@H](c3ccccc3)[C@H]3COc4ccc(Cl)cc4[C@@H]3N1C2=O 0.07%
COc1ccccc1CSc1ncc(-c2ccc([N+](=O)[O-])cc2)[nH]1 -0.02%
